# PubChem BioAssay (NCATS)
# Several values for one entry are separate records, joined by “and”; a condition that tells them apart may be missing. Equal values may be shown once. A number with no mark means an inactive call. Results filed as inconclusive are left out. A call without a number means that no potency is given here. Activity calls are given as the source filed them. Unless noted, calls come from the whole dose curve; as a rule, active = well fitted curve in the direction sought with a large enough effect; inconclusive = small, poorly fitted or top-dose-only effect, or another doubt; inactive = no such curve, though single readings can be large; an effect the other way counts as inactive or inconclusive.
# Columns and labels:
# MKL-2 = test: qHTS assay to identify novel small-molecules to repurpose for Merkel cell carcinoma treatment (AID 1296009); details: MCC and control cell lines, CellTiter-Glo viability, 72 h; series mostly up to 46 µM; note: nearly all actives have a fitted effect of over 60% in size
# Summary of the method: (§1)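 Cell viability, measured as CellTiter-Glo luminescence, was normalized between DMSO and no-cell wells. The cells had been exposed to 8- or 11-point compound dilutions for 72 hr at 37 degree celsius.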
# NIH3T3 = test: as above; details: MCC and control cell lines, CellTiter-Glo viability, 72 h; at 44.8 µM (top of the series) unless noted
# Summary of the method: as §1
# UISO = test: as above; details: MCC and control cell lines, CellTiter-Glo viability, 72 h; series mostly up to 46 µM
# Summary of the method: as §1
# WaGa = test: as above; details: MCC and control cell lines, CellTiter-Glo viability, 72 h; series mostly up to 46 µM
# Summary of the method: as §1
# C33A = test: Primary qHTS to identify gynecologic anti-cancer compounds using libraries of approved drugs and bioactive compounds (AID 1345084); details: Gynecologic cancer cell panel viability, ATPlite luminescence, 48 h; series mostly up to 57.5 µM; note: nearly all actives have a fitted effect of over 55% in size
# Summary of the method: (§2)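 In this quantitative HTS, cell killing is estimated from loss of ATP-dependent luciferase light. Cells see five compound concentrations over a 48 h exposure.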
# CAOV3 = test: as above; details: Gynecologic cancer cell panel viability, ATPlite luminescence, 48 h; series mostly up to 57.5 µM
# Summary of the method: as §2
# CASKI = test: as above; details: Gynecologic cancer cell panel viability, ATPlite luminescence, 48 h; series mostly up to 57.5 µM
# Summary of the method: as §2
# Es-2 = test: as above; details: Gynecologic cancer cell panel viability, ATPlite luminescence, 48 h; series mostly up to 57.5 µM
# Summary of the method: as §2
# Hek293T = test: as above; details: Gynecologic cancer cell panel viability, ATPlite luminescence, 48 h, control line for the selectivity index; series mostly up to 57.5 µM
# Summary of the method: as §2
# JEG-3 = test: as above; details: Gynecologic cancer cell panel viability, ATPlite luminescence, 48 h; series mostly up to 57.5 µM
# Summary of the method: as §2
# OV90 = test: as above; details: Gynecologic cancer cell panel viability, ATPlite luminescence, 48 h; series mostly up to 57.5 µM
# Summary of the method: as §2
# PA-1 = test: as above; details: Gynecologic cancer cell panel viability, ATPlite luminescence, 48 h; series mostly up to 57.5 µM
# Summary of the method: as §2
# SKOV3 = test: as above; details: Gynecologic cancer cell panel viability, ATPlite luminescence, 48 h; series mostly up to 57.5 µM
# Summary of the method: as §2
# Tov-21-G = test: as above; details: Gynecologic cancer cell panel viability, ATPlite luminescence, 48 h; series mostly up to 57.5 µM
# Summary of the method: as §2
# Tov112D = test: as above; details: Gynecologic cancer cell panel viability, ATPlite luminescence, 48 h; series mostly up to 57.5 µM
# Summary of the method: as §2
# [1] = Drug repurposing screens with cells derived from glioblastoma tumor samples (AID 1345199); details: GBM patient neurospheres viability, ATP luminescence, 48 h; note: nearly all actives have a fitted effect of over 40% in size; note: potency is the fitted concentration of half-maximal effect
# Summary of the method: (§3)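 Primary testing used CD133+ neurospheres from four GBM patients, seven concentrations, 48 h exposure and ATP-based viability; confirmation added three slower-growing patient lines.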
# astro = test: as above; details: viability, ATP luminescence, 48 h; series mostly up to 45.9 µM
# Summary of the method: as §3
# HeLa = test: Primary qHTS to identify gynecologic anti-cancer compounds using libraries of approved drugs and bioactive compounds (AID 1345084); details: Gynecologic cancer cell panel viability, ATPlite luminescence, 48 h; series mostly up to 57.5 µM; note: nearly all actives have a fitted effect of over 55% in size
# Summary of the method: as §2
# [2] = molecular target: Nuclear receptor subfamily 1 group I member 2 (Rattus norvegicus) (UniProt Q9R1A7); test: qHTS assay for small molecule activators of the rat pregnane X receptor (rPXR) signaling pathway (AID 651751; call rule not given here); details: rPXR reporter cells, luciferase (One-Glo), 24 h
# Sequence of Nuclear receptor subfamily 1 group I member 2 (Rattus norvegicus) (Q9R1A7 whole entry, looked up): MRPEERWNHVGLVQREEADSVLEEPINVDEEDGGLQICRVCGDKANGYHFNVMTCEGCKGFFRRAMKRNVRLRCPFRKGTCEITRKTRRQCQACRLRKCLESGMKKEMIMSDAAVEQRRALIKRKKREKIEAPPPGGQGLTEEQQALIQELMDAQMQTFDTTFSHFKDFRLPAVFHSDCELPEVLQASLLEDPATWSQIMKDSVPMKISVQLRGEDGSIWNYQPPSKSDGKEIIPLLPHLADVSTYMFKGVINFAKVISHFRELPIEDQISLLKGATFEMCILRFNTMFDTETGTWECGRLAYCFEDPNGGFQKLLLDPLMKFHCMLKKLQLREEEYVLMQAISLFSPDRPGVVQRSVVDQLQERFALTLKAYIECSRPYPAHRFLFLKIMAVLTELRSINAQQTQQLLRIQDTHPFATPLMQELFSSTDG
# [3] = at 45.9 µM (top of the series), tumour line B
# [4] = at 45.9 µM (top of the series), tumour line D
# [5] = at 46 µM (top of the series), tumour line A
# [6] = at 46.1 µM (top of the series), tumour line C
structure (smiles),measurement,setting,value
COCCc1ccc(OCC(O)CNC(C)C)cc1 (stereo unspecified),Potency,MKL-2,inactive
same,outcome,NIH3T3,inactive
same,Potency,UISO,inactive
same,Potency,WaGa,inactive
same,Potency,C33A,inactive
same,Potency,CAOV3,inactive
same,Potency,CASKI,inactive
same,Potency,Es-2,inactive
same,Potency,Hek293T,inactive
same,Potency,JEG-3,inactive
same,Potency,OV90,inactive
same,Potency,PA-1,inactive
same,Potency,SKOV3,inactive
same,Potency,Tov-21-G,inactive
same,Potency,Tov112D,inactive
same,"activity, negative = cell killing",[1]; [3],-10.1% and -7.19% and -6.43%
same,"activity, negative = cell killing",[1]; [4],1.85% and 20.6% and -26.1%
same,"activity, negative = cell killing",[1]; [5],-33.9%
same,"activity, negative = cell killing",[1]; [6],-0.129% and -0.523%
same,Potency,astro,inactive
C#CCN(C)CCCOc1ccc(Cl)cc1Cl,Potency,MKL-2,inactive
same,Potency,UISO,inactive
same,Potency,WaGa,inactive
same,Potency,C33A,inactive
same,Potency,CAOV3,inactive
same,Potency,CASKI,inactive
same,Potency,Es-2,inactive
same,Potency,HeLa,inactive
same,Potency,Hek293T,inactive
same,Potency,JEG-3,inactive
same,Potency,OV90,inactive
same,Potency,PA-1,inactive
same,Potency,SKOV3,inactive
same,Potency,Tov-21-G,inactive
same,Potency,Tov112D,inactive
same,"activity, negative = cell killing",[1]; [3],-0.374%
same,"activity, negative = cell killing",[1]; [4],-15.7%
same,"activity, negative = cell killing",[1]; [5],-39.4%
same,"activity, negative = cell killing",[1]; [6],-14.2%
NC(Cc1ccc(Cl)cc1)C(=O)O (stereo unspecified),"activity change, negative = cytotoxicity",MKL-2,20% [at 0.597 µM]
same,"activity change, negative = cytotoxicity",UISO,36.5% [at 0.597 µM]
same,"activity change, negative = cytotoxicity",WaGa,12.8% [at 0.597 µM]
same,"activity change, negative = cytotoxicity",C33A,13.6% [at 0.462 µM]
same,"activity change, negative = cytotoxicity",CAOV3,0.059% [at 0.462 µM]
same,"activity change, negative = cytotoxicity",CASKI,7.36% [at 0.462 µM]
same,"activity change, negative = cytotoxicity",Es-2,1.05% [at 0.462 µM]
same,"activity change, negative = cytotoxicity",HeLa,14.4% [at 0.462 µM]
same,"activity change, negative = cytotoxicity",Hek293T,0.47% [at 0.462 µM]
same,"activity change, negative = cytotoxicity",JEG-3,1.83% [at 0.462 µM]
same,"activity change, negative = cytotoxicity",OV90,-16.1% [at 0.462 µM]
same,"activity change, negative = cytotoxicity",PA-1,-4.76% [at 0.462 µM]
same,"activity change, negative = cytotoxicity",SKOV3,0.0141% [at 0.462 µM]
same,"activity change, negative = cytotoxicity",Tov-21-G,11.9% [at 0.462 µM]
same,"activity change, negative = cytotoxicity",Tov112D,2.14% [at 0.462 µM]
same,"activity, negative = cell killing",[1]; [3],-4.29%
same,"activity, negative = cell killing",[1]; [4],-0.449%
same,"activity, negative = cell killing",[1]; [5],-31.7%
same,"activity, negative = cell killing",[1]; [6],0.887%
CC(N=C(NC#N)Nc1ccncc1)C(C)(C)C (stereo unspecified),Potency,MKL-2,inactive
same,Potency,UISO,inactive
same,Potency,WaGa,inactive
same,Potency,C33A,inactive
same,Potency,CAOV3,inactive
same,Potency,CASKI,inactive
same,Potency,Es-2,inactive
same,Potency,HeLa,inactive
same,Potency,Hek293T,inactive
same,Potency,OV90,inactive
same,Potency,PA-1,inactive
same,Potency,SKOV3,inactive
same,Potency,Tov-21-G,inactive
same,Potency,Tov112D,inactive
same,"activity, negative = cell killing",[1]; [3],-17.7%
same,"activity, negative = cell killing",[1]; [4],-6.7%
same,"activity, negative = cell killing",[1]; [6],-1.36%
same,Potency,astro,inactive
CCN1CCc2nc(N)oc2CC1,Potency,MKL-2,inactive
same,Potency,UISO,inactive
same,Potency,WaGa,inactive
same,Potency,C33A,inactive
same,Potency,CAOV3,inactive
same,Potency,CASKI,inactive
same,Potency,Es-2,inactive
same,Potency,HeLa,inactive
same,Potency,Hek293T,inactive
same,Potency,JEG-3,inactive
same,Potency,OV90,inactive
same,Potency,PA-1,inactive
same,Potency,Tov-21-G,inactive
same,Potency,Tov112D,inactive
same,"activity, negative = cell killing",[1]; [3],-14.6%
same,"activity, negative = cell killing",[1]; [4],-6.92%
same,"activity, negative = cell killing",[1]; [6],-18.3%
same,Potency,astro,inactive
C[C@]12CCC(=O)C=C1CC[C@@H]1[C@@H]2C(=O)C[C@@]2(C)[C@H]1CC[C@]2(O)C(=O)CO,Potency,MKL-2,inactive
same,Potency,UISO,inactive
same,Potency,WaGa,inactive
same,Potency,C33A,inactive
same,Potency,CAOV3,inactive
same,Potency,CASKI,inactive
same,Potency,Es-2,inactive
same,Potency,HeLa,inactive
same,Potency,Hek293T,inactive
same,Potency,JEG-3,inactive
same,Potency,OV90,inactive
same,Potency,SKOV3,inactive
same,Potency,Tov-21-G,inactive
same,Potency,Tov112D,inactive
same,"activity, negative = cell killing",[1]; [3],-3.67%
same,"activity, negative = cell killing",[1]; [4],-5.79%
same,"activity, negative = cell killing",[1]; [5],-18.4%
same,"activity, negative = cell killing",[1]; [6],4.73%
Cc1ccc(=O)n(-c2ccccc2)c1,Potency,MKL-2,inactive
same,Potency,UISO,inactive
same,Potency,WaGa,inactive
same,Potency,C33A,inactive
same,Potency,CAOV3,inactive
same,Potency,CASKI,inactive
same,Potency,Es-2,inactive
same,Potency,HeLa,inactive
same,Potency,Hek293T,inactive
same,Potency,JEG-3,inactive
same,Potency,OV90,inactive
same,Potency,PA-1,inactive
same,Potency,SKOV3,inactive
same,Potency,Tov-21-G,inactive
same,Potency,Tov112D,inactive
same,"activity, negative = cell killing",[1]; [3],-7.87%
same,"activity, negative = cell killing",[1]; [4],11.3%
same,"activity, negative = cell killing",[1]; [5],-13.3%
same,"activity, negative = cell killing",[1]; [6],-7.43%
same,Potency,astro,inactive
CN(C)CCOC(=O)COc1ccc(Cl)cc1,Potency,MKL-2,inactive
same,Potency,UISO,inactive
same,Potency,WaGa,inactive
same,Potency,C33A,inactive
same,Potency,CAOV3,inactive
same,Potency,CASKI,inactive
same,Potency,Es-2,inactive
same,Potency,HeLa,inactive
same,Potency,Hek293T,inactive
same,Potency,JEG-3,inactive
same,Potency,OV90,inactive
same,Potency,PA-1,inactive
same,Potency,Tov-21-G,inactive
same,Potency,Tov112D,inactive
same,"activity, negative = cell killing","[1]; at 20 µM (top of the series), tumour line C",-19.3%
same,"activity, negative = cell killing","[1]; at 21.2 µM (top of the series), tumour line B",-11.3%
same,"activity, negative = cell killing","[1]; at 21.2 µM (top of the series), tumour line D",-14.6%
same,Potency,astro,inactive
COc1ccc(CN(CCN(C)C)c2ccccn2)cc1,Potency,MKL-2,inactive
same,Potency,UISO,inactive
same,Potency,WaGa,inactive
same,Potency,C33A,inactive
same,Potency,CAOV3,inactive
same,Potency,CASKI,inactive
same,Potency,Es-2,inactive
same,Potency,HeLa,inactive
same,Potency,Hek293T,inactive
same,Potency,JEG-3,inactive
same,Potency,OV90,inactive
same,Potency,PA-1,inactive
same,Potency,SKOV3,inactive
same,Potency,Tov-21-G,inactive
same,Potency,Tov112D,inactive
same,"activity, negative = cell killing",[1]; [3],-3.6%
same,"activity, negative = cell killing",[1]; [6],-2.37%
same,Potency,[1]; tumour line A,35.5 µM (active)
same,max response,[2],7.02%
COc1cc(Cc2cnc(N)nc2N)cc(OC)c1OC,Potency,MKL-2,inactive
same,Potency,UISO,inactive
same,Potency,WaGa,inactive
same,Potency,C33A,inactive
same,Potency,CAOV3,inactive
same,Potency,CASKI,inactive
same,Potency,Es-2,inactive
same,Potency,HeLa,inactive
same,Potency,Hek293T,inactive
same,Potency,JEG-3,inactive
same,Potency,OV90,inactive
same,Potency,PA-1,inactive
same,Potency,Tov-21-G,inactive
same,Potency,Tov112D,inactive
same,"activity, negative = cell killing",[1]; [3],10.7%
same,"activity, negative = cell killing",[1]; [4],-9.7%
same,"activity, negative = cell killing",[1]; [6],-10.9%
same,Potency,astro,inactive
CCCCCN(CCCCC)C(=O)C(CCC(=O)O)NC(=O)c1ccc(Cl)c(Cl)c1 (stereo unspecified),Potency,MKL-2,inactive
same,Potency,UISO,inactive
same,Potency,WaGa,inactive
same,Potency,C33A,inactive
same,Potency,CAOV3,inactive
same,Potency,CASKI,inactive
same,Potency,Es-2,inactive
same,Potency,HeLa,inactive
same,Potency,Hek293T,inactive
same,Potency,JEG-3,inactive
same,Potency,OV90,inactive
same,Potency,PA-1,inactive
same,Potency,SKOV3,inactive
same,Potency,Tov-21-G,inactive
same,Potency,Tov112D,inactive
same,"activity, negative = cell killing",[1]; [3],-4.86%
same,"activity, negative = cell killing",[1]; [4],-12.8%
same,"activity, negative = cell killing",[1]; [6],-26.2%
same,Potency,astro,inactive
